Reference: PubChem BioAssay AID588689 (Southern Research Specialized Biocontainment Screening …, 2011)
The campaign covered roughly 340,000 compounds. About 1,000 (0.29%) were called active. Cut-off read from the data, not from the text of the source: inconclusive = inhibition above about 29% without an active follow-up result; inactive = below that. A selection follows. Measured potencies and affinities stand elsewhere.

Target: Genome polyprotein (Dengue virus type 2 (strain 16681-PDK53)) (UniProt P29991)
Test: Dengue-2 NS5 methyltransferase inhibitors, primary screen, biochemical, confirmation dose response (AID 588689)
Settings: Dengue-2 NS5 methyltransferase capping enzyme assay, at 25 µM, stronger effect = higher value

Compound | inhibition | inhibition (measured here: pilot screen replicate inhibition) [%]
CC(C)(C)c1ccc(C(=O)Nc2c3c(nn2C(C)(C)C)CS(=O)(=O)C3)cc1 | -9.75% (inactive) | 
CCCOC(=O)CSC1=C(C#N)C(c2ccccc2OC)C(C#N)C(=O)N1 (configuration not stated) | -15.9% (inactive) | 
CNC(=O)CC1C(=O)N(C)C(=S)N1NC(=O)c1ccccc1 (configuration not stated) | 2.33% (inactive) | 
COc1cc(C)ccc1OCCOc1ccccc1Cl | -4.77% (inactive) | 
CCc1ccc(N=C2NC(=O)/C(=C/c3ccc(OCC(=O)O)c(OC)c3)S2)cc1 | -3.47% (inactive) | 
COc1cc(CO)cc(Br)c1OCC(=O)O | -12.1% (inactive) | 
Cc1ccc(S(=O)(=O)NCCC(=O)Nc2nccs2)cc1 | -0.76% (inactive) | 
Cc1cccc(N(CC(=O)Nc2ccccc2-c2ccccc2)S(=O)(=O)c2ccccc2)c1C | 1.45% (inactive) | 
CC(C)(C)c1csc(CS(=O)(=O)c2ccccn2)n1 | -4.67% (inactive) | 
Cc1ccc(NC(=O)c2ccc(S(=O)(=O)Nc3c(C)n(C)n(-c4ccccc4)c3=O)cc2)nc1 | -5.09% (inactive) | 
CSc1nnc(-c2ccccc2)c(-c2ccccc2)n1 | -5.41% (inactive) | 
O=C(CSc1nnc(-c2ccco2)c(-c2ccco2)n1)c1ccccc1 | 29.5% (inactive) | 
Cc1ccccc1NC(=O)CSc1n[nH]c(-c2ccco2)n1 | 0.76% (inactive) | 
Cc1cccc(NC(=O)CSc2nnc(-c3ccco3)c(-c3ccco3)n2)c1 | 25.8% (inactive) | 
Cc1ccc(NC(=O)CSc2nnc(-c3ccco3)c(-c3ccco3)n2)cc1 | 14.3% (inactive) | 
Cc1cccc(NC(=O)CSc2nnc(-c3ccco3)o2)c1C | 3.22% (inactive) | 
COc1cccc(NC(=O)c2ccc3c(O)c(S(=O)(=O)c4ccccc4)c(=O)[nH]c3c2)c1 | 4.09% (inactive) | 
CCCCn1c(N)c(N(CC(C)C)C(=O)CC2CCCCC2)c(=O)[nH]c1=O | -11.5% (inactive) | 
C[C@@H]1CC2[C@@H]3CC[C@H]4CC(=O)CC[C@]4(C)C3=CC[C@]2(C)[C@@]1(O)C(=O)CO (some centres not stated) | -1.96% (inactive) | 
CC1=C(C(=O)Nc2cccc(C(=O)NC(C)c3ccccc3)c2)SCCO1 (configuration not stated) | -4.13% (inactive) | 
CCOc1cc(C(=O)O)cc(Cl)c1OCC#N | -2.72% (inactive) | 
CCOc1cc(C=O)cc(Cl)c1OCC(N)=O | -2.73% (inactive) | 
O=c1[nH]c2ccc(S(=O)(=O)N3CCN(Cc4ccccc4)CC3)cc2[nH]c1=O | -2.74% (inactive) | 

Compound | inhibition | inhibition (measured here: pilot screen replicate inhibition) [%]
CC(=O)Nc1ccc(-c2csc(NC(=O)C3CCN(S(=O)(=O)c4cccs4)CC3)n2)cc1 | -5.78% (inactive) | 
Cc1ccc(N2C(=O)c3ccccc3C2=O)cc1C | -5.39% (inactive) | 
Cc1ccc(N2C(=O)c3ccc(C(=O)O)cc3C2=O)cc1C | 9.14% (inactive) | 
COC(=O)c1c(C(=O)OC)c(-c2ccccc2)n2c1CCC2 | 1.6% (inactive) | 
O=C(O)/C(=C/c1ccc(Cl)c([N+](=O)[O-])c1)c1ccc(S(=O)(=O)N2CCCCC2)s1 | 15.9% (inactive) | 
O=C(O)/C(=C\c1ccc(Cl)c([N+](=O)[O-])c1)c1ccc(S(=O)(=O)N2CCCC2)s1 | 0.37% (inactive) | 
O=C(CN1C(=O)C2CCCCC2C1=O)OCC(=O)c1ccc(Cl)s1 (configuration not stated) | -7.27% (inactive) | 
O=S(=O)(c1ccc(=S)[nH]c1)N1CCOCC1 | -8.4% (inactive) | 
COC(=O)c1cccc(NC(=O)C2CCCN2C(=O)c2cccs2)c1 (configuration not stated) | -0.73% (inactive) | 
Cc1cc(C(=O)N/N=C2/CC(C)CC(C)(C)C2)c(C)o1 (configuration not stated) | -5.92% (inactive) | 
CC1(C)CC(=O)C2=C(C1)c1c(ccc3ccccc13)NC2c1ccc(C(=O)O)cc1 (configuration not stated) | 2.04% (inactive) | 
CC1(C)CC(=O)C2=C(C1)c1c(ccc3ccccc13)NC2c1ccco1 (configuration not stated) | -4.19% (inactive) | 
COc1ccc(S(=O)(=O)N2CCN(c3ccccc3OC)CC2)cc1C(=O)N1CCCCC1 | -9.14% (inactive) | 
Cc1ccccc1OCC(=O)NNC(=S)NC(=O)c1ccccc1[N+](=O)[O-] | -8.89% (inactive) | 
O=C(COc1ccc(Br)cc1)NNC(=S)NC(=O)c1ccccc1[N+](=O)[O-] | 10.8% (inactive) | 
Cc1ccsc1CN(C)Cc1nc(C2CC2)no1 | 1.78% (inactive) | 
COc1ccccc1NS(=O)(=O)c1ccc(N/N=C/c2c(C)nn(-c3ccccc3)c2N2CCCC2)c([N+](=O)[O-])c1 | 0.96% (inactive) | 
CCOc1cccc(C=NNc2ccc(S(=O)(=O)Nc3ccccc3C(=O)O)cc2[N+](=O)[O-])c1O | 9.55% (inactive) | 
CCOc1ccc(C=NNc2ccc(S(=O)(=O)Nc3ccccc3C(=O)O)cc2[N+](=O)[O-])cc1OC | 7.77% (inactive) | 
CSc1ccc(C=NNc2ccc(S(=O)(=O)Nc3ccccc3C(=O)O)cc2[N+](=O)[O-])cc1 | 18.3% (inactive) | 
CCN(Cc1ccccc1)C(=O)c1ccc(C(=O)N(CC)Cc2ccccc2)cc1 | -1.55% (inactive) | 
CCc1nc(SCc2ccccc2)n[nH]1 | 8.1% (inactive) | 
Cc1cc(C(F)(F)F)c(C#N)c(SCC(=O)NC(C)(C)C)n1 | -2.7% (inactive) | 4.83
